Bioassay records as filed in PubChem BioAssay.
TLR4-MyD88 BLA = TLR4-MyD88 interaction inhibition in cells. inhibition, % at 8.4 µM. HeLa CL3-4 TLR4/MyD88 BLA complementation, FRET ratio. 0.18% of 200,000 active. AID 861; in the data active = inhibition above about 25%;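 also: 0% = vehicle and 100% = reference inhibitor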
ABHD5 PLIN5 PPI = ABHD5-PLIN5 protein interaction inhibition | inhibition, % at 4 µM | Q00G26+Q8WTS1 | 0.78% of 360,000 active | Split G. princeps luciferase complementation, luminescence, 4 h | AID 602281;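 active = inhibition above the mean inhibition across every tested compound plus 3 SD, cut at about 22% in these data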;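 also: 0% = DMSO only wells and the 100% control is not disclosed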
PRMT1 FP inh = PRMT1 (human) inhibition, primary screen; AID 652257; Q99873; 1.3% of 370,000 active; recombinant PRMT1, activity-based probe fluorescence polarization; inhibition, % at 2.79 µM;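 active = inhibition above about 21% made by adding two undisclosed values, limit read from the data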
NOD2 RIPK2 PPI = inhibitors of human NOD2-RIPK2 interaction; O43353; AID 624267; CHO BLA complementation NOD2-RIPK2, CCF4 ratio; 0.38% of 360,000 active; inhibition, % at 4.98 µM; in the data active = inhibition above about 21%;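 also: 0% = vehicle only and 100% = reference blocker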
Target sequence (O43353 whole entry, looked up): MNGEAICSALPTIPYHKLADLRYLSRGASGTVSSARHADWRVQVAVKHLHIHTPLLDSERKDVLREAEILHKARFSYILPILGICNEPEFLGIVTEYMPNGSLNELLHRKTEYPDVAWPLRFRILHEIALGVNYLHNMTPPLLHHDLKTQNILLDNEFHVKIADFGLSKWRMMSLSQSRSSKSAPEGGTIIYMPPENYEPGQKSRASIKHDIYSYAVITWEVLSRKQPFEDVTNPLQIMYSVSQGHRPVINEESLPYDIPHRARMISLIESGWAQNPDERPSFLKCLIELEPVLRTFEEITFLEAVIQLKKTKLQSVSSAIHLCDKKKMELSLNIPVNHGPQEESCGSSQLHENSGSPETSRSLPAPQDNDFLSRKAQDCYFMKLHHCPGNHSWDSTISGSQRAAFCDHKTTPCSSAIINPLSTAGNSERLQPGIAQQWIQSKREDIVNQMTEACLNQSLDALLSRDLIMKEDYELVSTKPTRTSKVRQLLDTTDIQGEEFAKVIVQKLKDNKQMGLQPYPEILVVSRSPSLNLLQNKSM
Granule exo inh = blocks lytic granule exocytosis; 0.66% of 360,000 active; TALL-104 LAMP-1 surface exposure, flow cytometry; cells stimulated with thapsigargin and PMA; AID 651702; inhibition, % at 10 µM;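 active = inhibition above about 55%, limit read from the data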
TLR9-MyD88 block = TLR9-MyD88 interaction inhibition. 0.21% of 340,000 active. Q9NR96+Q99836. CHO BLA complementation TLR9-MyD88, CCF4 FRET ratio. AID 504734. inhibition, % at 4.98 µM;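 active = inhibition above the mean over all tested compounds plus 3 SD, cut at about 21% in these data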;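 also: 0% = DMSO only wells and 100% = clavulanate BLA inhibitor control wells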
The depositor's hits bear a star; ? = inconclusive; nt = not tested or not shown. Rows were chosen to be rich in hits. Some 2.6% of all compounds tested hit in one or more screens of this group.

SMILES	TLR4-MyD88 BLA	ABHD5 PLIN5 PPI	PRMT1 FP inh	NOD2 RIPK2 PPI	Granule exo inh	TLR9-MyD88 block
O=C1NC2C(=CC(O)C(O)C2O)c2cc3c(cc21)OCO3 (stereo unspecified)	nt	4	-3	15	1	4
CCOc1c(P(=S)(N(C)C)N(C)C)c(C)nn1-c1ccccc1	10	-3	-1	5	-1	-2
COc1cc2c(cc1O)C[C@H]1c3c(cc(O)c(OC)c3-2)CCN1C	nt	-3	-1	-8	-1	-4
COc1cc(C(=O)NC(=S)N2C[C@H]3C[C@H](C2)c2cccc(=O)n2C3)cc(OC)c1OC	nt	2	4	-7	2	-1
O=C1NC(=O)N(c2ccc(F)cc2)C(=O)/C1=C/c1ccsc1	-15	23*	6	-2	-4	2
CC(C)c1ccc(C2NCc3ccccc3-n3cccc32)cc1 (stereo unspecified)	nt	-1	2	6	39	3
CCN(CC)P(=S)(c1c(C)nc2ccccn12)c1c(C)nc2ccccn12	-9	6	24*	-1	-1	-5
COC(=O)[C@]12OC[C@]34C([C@@H](O)[C@@H]1O)[C@]1(C)CC(=O)C(O)=C(C)[C@@H]1C[C@H]3OC(=O)[C@H](O)[C@@H]24 (stereo partly specified)	nt	7	3	26*	0	-6
Cc1cccc(-n2c(-c3ccccc3)nc3ccccc3c2=O)n1	-9	-3	3	6	1	-1
CCOC(=O)COc1ccc(/C=C2\C(=O)NC(=S)N(c3ccc(OC)cc3)C2=O)cc1OC	nt	0	23*	2	-2	-12
O=C1N(c2ccc(Cl)cc2)C(c2cccnc2)N2CCCN12 (stereo unspecified)	-19	-1	-3	11	0	-9
COc1ccc2c(c1OC)C(=O)OC2c1c(O)n(C2CCCCC2)c(=O)[nH]c1=O (stereo unspecified)	-5	-20	23*	-12	-3	-2
CN1CCc2cc3c(c4c2C1Cc1ccccc1-4)OCO3 (stereo unspecified)	nt	-10	51*	1	80*	-1
CC(C)CCCn1c(O)c(/C=C2/C=CC=N2)c(=O)[nH]c1=O	2	-6	7	9	4	-6
N#CCCCCC#N	nt	-3	-2	9	-3	-4
Clc1cccc(N2Cc3cc(N4CCOCC4)ccc3-n3nncc3C2)c1	nt	0	3	-9	5	nt
C[C@H]1CNCCN1c1ccc(N2CC[C@H](O)C2)c(C#N)c1	nt	nt	-1	nt	nt	nt
O=C1NC(=S)NC(=O)C1=Cc1ccc(Br)s1	nt	-11	7	2	72*	1
CN1C(=O)NC(=O)/C(=C/c2ccc([N+](=O)[O-])o2)C1=O	nt	nt	24*	nt	nt	nt
Cc1cc(C)c(C)c(C(O)(C(=O)O)c2ccccc2)c1 (stereo unspecified)	nt	-1	-1	-10	0	1
NC(=O)Nc1ccc(C(=O)OCC(=O)Nc2ccc(Cl)cc2C(=O)c2ccccc2)cc1	-6	-6	-4	2	?	0
CCOc1ccc(N2C(=O)/C(=C\c3cccs3)C(=O)NC2=S)cc1	11	nt	19	nt	nt	nt
COC(=O)C1C(c2ccccc2)CC2CCC1N2C (stereo unspecified)	nt	nt	0	nt	nt	nt
CCC(=O)N1CC(=O)Nc2ccc(Br)cc2C1c1ccccc1 (stereo unspecified)	8	5	3	0	-2	3
N/C(=N\N=C/c1ccc(-c2ccc(O)c(C(=O)O)c2)o1)N[N+](=O)[O-]	6	-9	33*	-2	1	1
SMILES	TLR4-MyD88 BLA	ABHD5 PLIN5 PPI	PRMT1 FP inh	NOD2 RIPK2 PPI	Granule exo inh	TLR9-MyD88 block
COc1cc(/C=C2\C(=O)NC(=O)N(CCc3ccc(F)cc3)C2=O)ccc1O	-6	-18	24*	1	29	-4
CN(C)[C@@H]1C(=O)C(C(N)=O)=C(O)[C@@]2(O)C(=O)C3=C(O)c4c(O)cccc4[C@@](C)(O)C3[C@H](O)C12 (stereo partly specified)	nt	3	36*	4	-3	-1
O=C(O)CNC1c2ccccc2CSc2ccccc21 (stereo unspecified)	nt	1	21*	-4	-6	nt
O=C1NC(=S)N(c2ccccc2F)C(=O)/C1=C\c1cccs1	0	-8	12	-78	76*	-6
O=[N+]([O-])c1[nH]cnc1Br	nt	6	-2	-10	-1	-5
COc1ccc(C2=NCC(=O)N(CC(=O)NCc3ccco3)c3sc4c(c32)CCCC4)cc1	-2	38*	18	-10	5	9
O=C(NC1CCCCC1)[C@@H]1CC=C[C@@H]2CCN(Cc3ccccc3)C(=O)[C@@H]21	nt	1	1	6	2	-2
COc1cc(/C=C/c2nc3ccccc3c(=O)n2-c2ccccc2O)ccc1O	nt	4	1	9	11	14
O=C1NC(=O)C(=Cc2ccc(-c3ccccc3[N+](=O)[O-])o2)C(=O)N1	nt	10	7	-7	76*	1
O=c1[nH]c(=O)n(CCC2=CCCCC2)c(O)c1/C=N/Nc1ccccc1	-4	-20	22*	-18	2	8
CN(CC1COc2ccccc2O1)c1nc(-c2cccnc2)nc2ccccc12 (stereo unspecified)	3	-1	-1	3	87*	-12
CN1CCc2cc(O)cc3c2[C@H]1Cc1ccc(O)c(O)c1-3	nt	-3	79*	-7	60*	12
Cc1cccc(C2=NCC(=O)N(CC(=O)NCc3ccco3)c3sc4c(c32)CCCC4)c1	7	-1	0	3	-14	-1
Cc1cc2c(C(C)C)c(O)c(O)c(C=O)c2c(O)c1-c1c(C)cc2c(C(C)C)c(O)c(O)c(C=O)c2c1O	-15	7	25*	2	23	nt
CC1=CC(O)C(O)C2(C)C1CC1OC(=O)C(O)C3C(C)C(O)C4(O)OCC13C42 (stereo unspecified)	nt	-1	nt	-4	-14	-11
Cc1c(/C=C2/CC3C4CC=C5CC(O)CCC5(C)C4CCC3(C)C2=O)cnn1C (stereo unspecified)	2	nt	nt	nt	nt	nt
Brc1ccc(CN2CCNCC2)s1	2	-1	-2	-3	0	3
Cc1cc(N2CCNC[C@H]2C)ccc1N1CCN[C@H](C)C1	nt	nt	-2	nt	nt	nt
O=C1NC(=O)C(=Cc2ccc(-c3cc(Cl)ccc3[N+](=O)[O-])o2)C(=O)N1	1	-3	10	7	61*	3
O=C(O)c1cccc2c1NC(c1cccc([N+](=O)[O-])c1)C1CC(Sc3ccccc3[N+](=O)[O-])C(Cl)C21 (stereo unspecified)	14	1	23*	-10	-2	3
CN1CCN(c2nc3ccccn3c(=O)c2C=C2C(=O)N(C)C(=O)N(C)C2=O)CC1	7	23*	nt	-7	0	9
CCN1C(=O)NC(=O)/C(=C\c2ccc(N3CCOCC3)cc2OC)C1=O	-2	nt	21*	nt	nt	nt
